An excerpt weighted towards active compounds, which were near 11% of everything screened.
IMPase Li cell – IMPase inhibition in cells with lithium potentiation. CHO-M1 cells, IP1 TR-FRET (IP-One), carbachol + lithium. Potency, µM (top dose mostly 59.4 µM), most hits filed as inhibitors. 210,000 tested, 0.35% active;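 further: IP1 builds up when IMPase is blocked and the TR-FRET signal falls; nearly all actives have a fitted effect of over 50% in size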
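CHO cells stably expressing M1 receptor (2000/well, cultured 16–30 h) treated 30 min at 37C with compound plus low lithium. Cytosolic IP1 by TR-FRET (665/620 ratio and 620 channel) after 10 min lysis; AC50 by Hill fit.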
ALDH1A1 block – inhibitors of human aldehyde dehydrogenase 1A1 | P00352 | 220,000 tested, 7.3% active | Potency, µM (top dose mostly 75.3 µM), most hits filed as inhibitors | Purified ALDH1A1, NADH fluorescence, propionaldehyde substrate | AID 1030; active means well fitted inhibition curve with a large enough effect, not every such curve was filed as active; inconclusive means small, poorly fitted or top-dose-only effect, or another doubt; inactive means no such curve, though single readings can be large or run the other way
HPGD inh – HPGD (human) dehydrogenase inhibition; P15428; purified HPGD, NADH fluorescence kinetic, PGE2 substrate; Potency, µM, usual class: inhibitors; 150,000 tested, 4.3% active; AID 894; active means well fitted inhibition curve with a large enough effect, not every such curve was filed as active; inconclusive means small, poorly fitted or top-dose-only effect, or another doubt; inactive means no such curve, though single readings can be large or run the other way
Target sequence (P15428 whole entry, looked up): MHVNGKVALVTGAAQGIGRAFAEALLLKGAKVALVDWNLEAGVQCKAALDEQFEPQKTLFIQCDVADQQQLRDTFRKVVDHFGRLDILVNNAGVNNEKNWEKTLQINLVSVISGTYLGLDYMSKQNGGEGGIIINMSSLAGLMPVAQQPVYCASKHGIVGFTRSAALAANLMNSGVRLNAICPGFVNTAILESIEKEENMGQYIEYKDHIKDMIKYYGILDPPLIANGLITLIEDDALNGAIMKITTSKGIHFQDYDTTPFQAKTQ
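20 nM HPGD preincubated 15 min at room temperature with compound in 50 mM Tris-HCl pH 8, 0.01% Tween 20. Started with 1 mM NAD+ and 30 uM prostaglandin E2; NADH fluorescence (360/450 nm) read 5 times over 30-s intervals, last minus first.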
IMPase inh – membrane-permeable compound that blocks inositol monophosphatase. P97697. CHO-M1 cells, IP1 accumulation, HTRF TR-FRET ratio. inhibition (IP1 accumulation), % at 46.1 µM. 120,000 tested, under 10 active; active means well fitted curve in the direction sought with a large enough effect in the signal ratio, not every such curve was filed as active; inconclusive means small, poorly fitted or top-dose-only effect, or a change in a side signal; inactive means no such curve, though single readings can be large or run the other way; the % refers to the signal ratio;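 further: cells stimulated with carbachol in lithium chloride buffer; higher means more IMPase inhibition seen as more IP1 and lower FRET ratio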
Target sequence (P97697 whole entry, looked up): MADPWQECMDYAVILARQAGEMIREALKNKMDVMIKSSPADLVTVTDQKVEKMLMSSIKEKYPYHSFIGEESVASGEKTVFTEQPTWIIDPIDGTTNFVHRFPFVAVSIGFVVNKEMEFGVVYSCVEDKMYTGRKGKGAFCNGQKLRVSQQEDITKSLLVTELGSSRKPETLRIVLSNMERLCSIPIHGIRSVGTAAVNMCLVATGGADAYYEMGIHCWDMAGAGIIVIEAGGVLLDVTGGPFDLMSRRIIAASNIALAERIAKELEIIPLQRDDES
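Cellular IMPase inhibition is scored as a rise in cytosolic IP1, detected by competitive TR-FRET between d2-labelled IP1 and a europium anti-IP1 antibody. M1-expressing CHO cells were stimulated with carbachol for 30 min at 37C, with lithium (50 mM LiCl) present in the buffer.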
PNC inhibitor – blocks assembly of the perinucleolar compartment | PC3M PTB-GFP, PNC prevalence imaging, 16 h; stronger effect = lower value | activity change (PNC), negative = inhibition, % at 10 µM | 140,000 tested, 3.1% active | AID 2417;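 active means readout at or below -70, meaning at least 70% loss of cells showing the perinucleolar compartment, a nuclear body marking cancer cells; inconclusive means readout between -30 and a set limit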
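PC3M cells stably expressing PTB-GFP, 750–1000 cells/well, treated 16 h at 37 °C with compound (23 nl of library stock), in duplicate. After paraformaldehyde fixation and Hoechst stain, imaged at 20x; PNC prevalence scored by image analysis.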
NPSR antagonist – antagonists of human neuropeptide S receptor cAMP signaling; Q6W5P4; CHO-NPSR cells, cAMP TR-FRET, antagonist mode; Potency, µM (titrated, usually from 38.3 µM), hits mostly inhibitors; 220,000 tested, 1% active; AID 1461; further: nearly all actives have a fitted effect of over 50% in size
Numbers stand for hits; . = inactive; ? = inconclusive; / = no result shown; ! = repeats disagree; [ ] = dose if it differs, or a comment. Unless noted, the call rests on the fitted dose curve; in most records, active means well fitted curve in the direction sought with a large enough effect; inconclusive means small, poorly fitted or top-dose-only effect, or another doubt; inactive means no such curve, though single readings can be large; an effect the other way counts as inactive or inconclusive.

SMILES	IMPase Li cell	ALDH1A1 block	HPGD inh	IMPase inh	PNC inhibitor	NPSR antagonist
O=C(NC(c1ccccc1)c1ccccc1)c1ccc(=O)[nH]n1	.	4.5µM	/	/	/	.
CN(Cc1ccco1)c1cc(-c2ccoc2)ncn1	.	25µM	/	/	/	/
CCOC(=O)c1sc2nc(C)nc(SCC(=O)NC3CCS(=O)(=O)C3)c2c1C (configuration not stated)	13µM	?	/	/	/	.
O=C(O)/C=C\C(=O)Nc1ccc(N2CCN(c3ccc(F)cc3)CC2)cc1	.	8.91µM	/	/	/	.
COc1ccc(C(=O)N2CCC3(CC2)CCN(C(c2ccccc2)c2ccccc2)CC3)cc1	.	.	.	/	/	/
O=C1C[C@H]2OCC=C3CN4CC[C@@]5(C(=O)O)[C@H](N1)C2[C@H]3C[C@H]45 (some centres not stated)	.	.[13.5 µM]	.	/	/	/
CC(=O)N(CC(=O)O)c1ccccc1	.	.	.	/	.	.
Cc1nc(SCn2nnc3ccccc3c2=O)nc(C)c1C	.	?	14µM	.	?	.
COc1cc(/C=N/NC(N)=S)ccc1OCC(=O)Nc1ccc(C)cc1	.	25.1µM	.	.	.	.
Cc1ccc(C)c(C(=O)Cn2ncc(Cl)c(Cl)c2=O)c1	.	14µM	.	.	.	?
C=CCN(CC=C)CCOc1ccc(OC(C)C)cc1	.	?	/	/	/	.
CO[C@H]1C[C@@H]2CC[C@@H](C)[C@@](O)(O2)C(=O)C(=O)N2CCCC[C@H]2C(=O)OC([C@H](C)C[C@@H]2CC[C@@H](O)[C@H](OC)C2)CC(=O)[C@H](C)/C=C(\C)[C@@H](O)[C@@H](OC)C(=O)[C@H](C)C[C@H](C)/C=C/C=C/C=C/1C (some centres not stated)	.	18µM!	.	/	/	/
CC(C)(C)c1ccc(-c2nnc(SCC(=O)c3ccc4c(c3)OCCO4)o2)cc1	?	?	.	.	.	.
O=C(NN1C(=O)C2C3CCC(O3)C2C1=O)c1ccc(Cl)cc1 (configuration not stated)	.	.	.	/	.	.
Nn1c(SCC(=O)NC2CCCCC2)nnc1-c1ccc(Cl)cc1	.	.	.	?	.	.
O=C(NC(=S)NNC(=O)c1ccc(Cl)cc1Cl)c1cccnc1	.	24µM	?	/	?	.
O=C(NC1CCCCC1)N1CCCCCC1	.	.	.	.	.	.
Cc1ccc(/C=C/C(=O)O)cc1S(=O)(=O)Nc1ccccc1C(=O)O	.	.	/	/	/	.
O=C(Nc1nccs1)c1ccc(N2C(=O)C3CCCCC3C2=O)cc1 (configuration not stated)	.	?	/	/	/	.
CSc1ncccc1C(=O)OCc1ccc(COC(=O)c2cccnc2SC)cc1	.	.	.	.	-107.5	.
CC(=O)Nc1ccc(S(=O)(=O)Nc2cccc(NC(=O)c3ccco3)c2)cc1	.	.	/	/	/	.
O=C(CSc1nnc(-c2ccccc2Cl)o1)Nc1ccc2c(c1)OCCO2	.	20µM	.	?	.	.
COc1ccc(CCNC(=O)Cc2ccc(OC)c(OC)c2)cc1OC	.	.	/	/	/	.
COc1ccc(C2(CNC(=O)c3ccccc3[N+](=O)[O-])CCOCC2)cc1	.	.	/	/	/	.
O=C(Cn1cnc2c(nnn2-c2ccc(F)cc2)c1=O)N1CCCc2ccccc21	.	28µM	.	.	.	.
SMILES	IMPase Li cell	ALDH1A1 block	HPGD inh	IMPase inh	PNC inhibitor	NPSR antagonist
O=C(COC(=O)c1ccc2c(=O)n3c(nc2c1)CCC3)Nc1ccccc1F	.	.	?	.	.	.
CCC(=O)/C=C1/Sc2ccc(OC)cc2N1CC	.	.	.	.	.	.
Cc1occc1C(=O)NCc1ccccc1F	.	10µM	?	.	.	.
Cc1onc(C(=O)N2C(C)CCCC2C)c1[N+](=O)[O-] (configuration not stated)	.	.	.	.	.	.
C=CCN1C(=O)/C(=c2\sc3nc(=O)c(Cc4ccccc4Cl)nn3c2=O)c2ccccc21	/	3.55µM	/	/	/	.
O=Cc1[nH]c2ccccc2c1N(C(=O)CCl)c1ccc([N+](=O)[O-])cc1	/	7.9µM	/	/	/	?
O=C(O)CCNS(=O)(=O)c1ccc(Oc2ccccc2Cl)cc1	.	.	.	.	.	.
O=C(COc1ccccc1Br)NCc1ccco1	.	?	25µM	.	.	.
COc1cccc(C(=O)NC(=S)Nc2ccc(N3CCCC3)cc2)c1	.	9.5µM	.	.	.	.
Cc1ccc(-c2[nH]ncc2/C=N/n2c(COc3ccccc3C)nc3ccccc3c2=O)cc1	.	?	.	/	.	.
NNC(=O)c1ccc(COc2cccc3ccccc23)cc1	.	7.94µM	.	.	.	.
CCN(CC)C(=O)c1sc2[nH]c(=S)n(-c3ccccc3)c(=O)c2c1C	?	?	28µM	.	.	.
CC1NC2(C(=O)N(Cc3ccccc3)c3ccccc32)C2C(=O)N(c3ccccc3)C(=O)C12 (configuration not stated)	.	14µM	.	.	.	.
CC(=O)N(C(C)=O)S(=O)(=O)c1ccc(N=NN2CCOCC2)cc1	.	.	.	/	.	.
Cc1cc(C)n(S(=O)(=O)c2ccc3ccccc3c2)n1	.	?	.	.	.	.
c1ccc(-c2cc(N3CCCCC3)nc(-c3ccccc3)n2)cc1	.	.	?	.	?	.
O=C1CC(Nc2ccc(N3CCOCC3)cc2)C(=O)N1CCc1ccccc1 (configuration not stated)	.	25µM	.	.	.	.
COc1ccc(CCNC(=O)c2c(O)c3cccc4c3n(c2=O)CC4)cc1	.	.	.	.	?	.
Cc1ccc(SCCC(=O)Nc2ccccc2C(=O)NC2CCCCC2)cc1	.	?	.	/	.	.
COC1=C(OC)C(=O)c2ccccc2C1=O	.	14.1µM	?	.	/	.
c1cc2c3c(cccc3c1)C(N1CCOCC1)=N2	/	/	/	/	/	.
O=C(NC1CC1)C1CCN(C2CCN(C(=O)CSc3ccccc3)CC2)CC1	/	/	/	/	/	.
COc1nnc(-c2ccc(C(=O)N3C[C@@H]4C[C@H](C3)c3cccc(=O)n3C4)cc2)c2ccccc12	.	.	.	.	.	.
CC(=C/c1ccccc1)/C=N/Nc1nc(N2CCCCC2)nc(N2CCCCC2)n1	.	.	.	/	.	.
O=S(=O)(c1ccc(Cl)c(NC(=S)Nc2ccccc2N2CCOCC2)c1)N1CCOCC1	.	20µM	.	/	?	.

Screens: PubChem, National Center for Advancing Translational Sciences (NCATS)
